Test results taken from PubChem BioAssay AID485346 (Sanford-Burnham Center for Chemical Genomics, 2010).
Out of some 330,000 compounds screened, about 10,000 (3%) were called active.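 How the source made its calls: active means inhibition of at least 50% at 8 µM in the primary screen; inactive means the rest.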 This excerpt belongs to a sample that is enriched for actives.

biological target: Protein Mdm4 (Homo sapiens) + E3 ubiquitin-protein ligase Mdm2 (Homo sapiens) (UniProt O15151+Q00987); experiment: disruptors of Mdm2/MdmX RING complex – cell-based, luminescence, split luciferase, SaOS-2, uHTS, primary screen (AID 485346); details: SaOS-2 split-luciferase Mdm2/MdmX complementation, at 8 µM, active compounds read high
Sequence (O15151 whole entry, looked up): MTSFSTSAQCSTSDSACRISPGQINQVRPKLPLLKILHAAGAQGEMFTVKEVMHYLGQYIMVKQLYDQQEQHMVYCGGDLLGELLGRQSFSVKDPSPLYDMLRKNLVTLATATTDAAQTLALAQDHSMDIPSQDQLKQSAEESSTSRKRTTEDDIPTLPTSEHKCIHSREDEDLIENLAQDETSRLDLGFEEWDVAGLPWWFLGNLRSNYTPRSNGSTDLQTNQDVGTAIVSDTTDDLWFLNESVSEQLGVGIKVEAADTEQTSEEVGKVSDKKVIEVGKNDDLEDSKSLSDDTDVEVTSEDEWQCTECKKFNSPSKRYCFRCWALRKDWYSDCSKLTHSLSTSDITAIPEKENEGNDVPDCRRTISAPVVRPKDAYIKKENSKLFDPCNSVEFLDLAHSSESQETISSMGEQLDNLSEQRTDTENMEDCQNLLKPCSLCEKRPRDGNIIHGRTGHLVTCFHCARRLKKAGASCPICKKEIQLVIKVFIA
Sequence (Q00987 whole entry, looked up): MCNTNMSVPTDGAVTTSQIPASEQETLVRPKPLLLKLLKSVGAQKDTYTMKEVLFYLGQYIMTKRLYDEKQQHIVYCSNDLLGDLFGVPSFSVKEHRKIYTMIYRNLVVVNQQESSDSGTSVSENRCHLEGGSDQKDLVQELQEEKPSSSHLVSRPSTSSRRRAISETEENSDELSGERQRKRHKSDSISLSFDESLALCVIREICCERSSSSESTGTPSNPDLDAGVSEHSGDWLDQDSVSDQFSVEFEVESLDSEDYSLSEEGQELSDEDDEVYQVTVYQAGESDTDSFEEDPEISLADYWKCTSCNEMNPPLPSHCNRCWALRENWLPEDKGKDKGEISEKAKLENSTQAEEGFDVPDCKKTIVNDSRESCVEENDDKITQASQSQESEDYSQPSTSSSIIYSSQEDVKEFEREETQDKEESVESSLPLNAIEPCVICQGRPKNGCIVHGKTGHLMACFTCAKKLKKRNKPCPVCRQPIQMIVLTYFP

inhibition, inactive:
CCCCCCc1ccc(O)cc1O 26.2%, COc1ccc(Cl)cc1NC(=O)CN(C)Cc1ccc(OC)c(OC)c1 29.4%, COc1ccccc1OCCCC(=O)Nc1ccc2c(c1)OCCO2 6.28%, C/C(=N/OC(=O)c1ccc(Br)cc1)c1ccc(C)cc1 5.85%, C[C@@H]1C(c2ccc(F)cc2)=NN(c2ccc(Br)cc2)[C@H]1C(=O)N1CCOC1=O 9.83%, CCc1ccc(NC2Nc3cc(C)nn3S2)cc1 (stereo not given) -161%, COc1ccc(C)cc1-n1nnnc1SCc1nc2ccccc2c(=O)[nH]1 18.2%, C=CCn1c(=S)[nH]c2scc(-c3ccco3)c2c1=O -19.1%, Cc1ccc(NS(=O)(=O)c2ccc3c(c2)n(C)c(=O)c(=O)n3C)c(C)c1 -12.6%, Cc1ccc(S(=O)(=O)Oc2ccc(/C=N/NC(=O)c3ccncc3)cc2)cc1 16.6%, CN(C)CCN(C(=O)CN1C(=O)c2ccccc2C1=O)c1nc2cc3c(cc2s1)OCCO3 -9.56%, COc1ccc(N2CCN(C(=O)CNS(=O)(=O)c3ccc(C)c(C)c3)CC2)cc1 -7.3%, COc1ccc(CNC(=O)C2CCCC2)cc1 1.84%, O=C(Nc1cccc2c1CCCC2)c1ccc(F)cc1 11.9%, Cc1cc(=O)n2c3c(cccc13)CCC2 0.512%, CCC1(CC)NC(=O)N(CC(=O)OCC(=O)c2cc(C)c(C)cc2C)C1=O 22.7%, CCOc1ccc(CN2CCN(Cc3c[nH]c4ccccc34)CC2)cc1 20.2%, OC(CNCCc1ccc(Cl)cc1Cl)COc1ccccc1 (stereo not given) -3.6%, O=C(N/N=C/c1ccc([N+](=O)[O-])cc1)c1c[nH]c2ccccc12 12%, COc1ccc(Br)cc1C(=O)Nc1cccc(C)c1C -15.3%, CN(C)/C(CN1CCCCC1)=C1\N=C(c2ccccc2)OC1=O 0.454%, Cc1cccc(N(CC(=O)N=Nc2c(O)[nH]c3ccccc23)S(C)(=O)=O)c1C -22.1%, COc1cccc(CNc2nc(C(F)(F)F)nc3ccccc23)c1 31.6%, Cc1nn(Cc2ccccc2)c(C)c1C(=O)NCCN1C(=O)S/C(=C\c2ccc(F)cc2)C1=O 26.7%, Nc1nnnn1CC(=O)N/N=C/c1ccc(-c2cccc(Cl)c2)o1 0.676%, COc1ccc(C2C(C#N)=C(/N=C/N3CCOCC3)OC3=C2C(=O)CC(C)(C)C3)cc1OC (stereo not given) -7.65%, CC(C)(C)n1ncc2c(=O)n(Cc3c(Cl)cccc3Br)cnc21 10.5%, CCCCN(C)CCNC(=O)CSCc1ccc(C)cc1 7.69%, CCCCN(CCCC)CC(O)Cn1c2ccccc2c(=O)c2ccccc21 (stereo not given) 18.6%, CCCc1ccc(OCCNC(=O)c2ccco2)cc1 -4.69%, Cn1c2c(c(=O)n(C)c1=O)C(c1cccc(F)c1)C(C#N)=C(N)O2 (stereo not given) -0.62%, CC1=C(C(=O)OC2CCCCC2)C(c2cccnc2)n2ncnc2N1 (stereo not given) 18.3%, COc1cc(/C=N/NC(=O)Cc2ccccc2)cc(OC)c1OC 4.45%, NC(=O)C1CCN(C(=O)c2ccc(F)c(S(=O)(=O)N3CCOCC3)c2)CC1 -40.7%, CCc1cc2c(N3CCN(c4nnc(CC)s4)CC3)ncnc2s1 29.4%, COc1cccc(N(C(=O)C2COc3ccccc3O2)C(C(=O)NC2CCCCC2)c2ccc(O)cc2)c1 (stereo not given) 5.54%, Cn1nnnc1SCC(=O)Nc1sccc1C(N)=O 0.655%, Cc1cc(C(=O)CSc2nc(N)cc(=O)[nH]2)c(C)n1Cc1ccco1 22.2%, Cc1ccc(OCCNC(=O)CN2C(=O)NC3(CCCC3)C2=O)cc1 15.5%, COc1ccccc1C(=O)NC(=O)COC(=O)C1CC1 -22.8%, COc1cccc(CNC(=O)c2nnn(CC(=O)Nc3cc(C)ccc3C)c2N)c1 5.26%, O=C1CCCC2=C1C(c1ccccc1)n1c(s/c(=C/c3cccc(F)c3)c1=O)=N2 (stereo not given) -4.28%, O=C(NCCN1CCOCC1)/C(=C/c1ccc(F)cc1)NC(=O)c1ccccc1 -6.74%, Cn1c2ccccc2c(=O)c2c(=O)n(Cc3ccco3)c(COc3ccccc3)nc21 33.8%, COc1ccc(N2C(=O)C(O)C2c2ccc(C)cc2)cc1 (stereo not given) 17.5%, COc1ccc(Br)cc1CN(C)C(=O)C1CC(=O)N(C2CCCC2)C1 (stereo not given) 9.72%

inhibition, active:
OCCCNc1nccc(-c2cc(Nc3cccc(Cl)c3)ncn2)n1 100%, Cc1cc(C)cc(NC(=O)Cn2cnc3c(nnn3Cc3ccc(F)cc3)c2=O)c1 64.8%, CC(C)Oc1c(Br)cc(Br)cc1/C=N/NC(N)=S 57.4%, C[C@@H]1C[C@@H]2O[C@H]2/C=C\C=C\C(=O)Cc2c(Cl)c(O)cc(O)c2C(=O)O1 79.3%, COc1ccc2sc(-c3ccccc3OC)c(-c3ccc(OCCN4CCCC4)cc3)c2c1 73.2%, COc1ccc(-c2cc(C(F)(F)F)nc(S(C)(=O)=O)n2)cc1OC 94.6%, CC(C)(C)OC(=O)N1CCC(NC(=O)c2[nH]cnc2C(=O)N[C@@H](Cc2ccccc2)C(=O)OCc2ccccc2)CC1 65.6%, C#CCOCCOCCOCCNc1nc(N2CCN(C(=O)CCCCCCCCCCNC(=O)[C@H](CCCCN)n3cc(C)nn3)CC2)nc(N2CCN(C(=O)CCCCCCCCCCNC(=O)[C@H](CO)n3cc(CCCSC)nn3)CC2)n1 52.3%, Cc1cc(C(=O)COC(=O)CNC(=O)c2ccc(F)cc2)c(C)n1Cc1ccco1 56.9%
